From PubChem
NPC1 promoter act = activators of NPC1 promoter; Potency, µM (series often up to 9.22 µM), hits mostly activators; Huh7 NPC1 promoter luciferase reporter, 24 h; actives 2.4% (n = 320,000); further: nearly all actives have a fitted effect of over 60% in size
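Huh7 cells stably carrying NPC1 promoter–luciferase, plated in Opti-MEM with 10% FBS for 2 h, were exposed to compound in DMSO for 24 h at 37 °C; luciferase reagent was added for 10 min and luminescence read.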
SMN2 splice up = increases expression of the SMN2 splice variant; HEK293 SMN2-luciferase splicing reporter, luminescence, 30-36 h; AID 1458; actives 2.8% (n = 210,000); Potency, µM (highest dose often 46.1 µM), most hits filed as activators; further: nearly all actives have a fitted effect of over 55% in size
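qHTS luciferase splicing reporter: luminescence rises when SMN2 exon 7 is included in transfected HEK293 cells. Compound exposure lasted 30-36 h at 37C, with 4.5 mM final sodium butyrate as control, followed by a ONE-Glo read.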
FLuc modulator = counter-screen for miR-21 project: firefly luciferase inhibitors or activators; purified FLuc, Km substrates, luminescence inhibition; P08659; Potency, µM (doses to about 57.5 µM), most hits filed as inhibitors; actives 6.9% (n = 360,000); further: nearly all actives have a fitted effect of over 55% in size
Target sequence (P08659 whole entry, looked up): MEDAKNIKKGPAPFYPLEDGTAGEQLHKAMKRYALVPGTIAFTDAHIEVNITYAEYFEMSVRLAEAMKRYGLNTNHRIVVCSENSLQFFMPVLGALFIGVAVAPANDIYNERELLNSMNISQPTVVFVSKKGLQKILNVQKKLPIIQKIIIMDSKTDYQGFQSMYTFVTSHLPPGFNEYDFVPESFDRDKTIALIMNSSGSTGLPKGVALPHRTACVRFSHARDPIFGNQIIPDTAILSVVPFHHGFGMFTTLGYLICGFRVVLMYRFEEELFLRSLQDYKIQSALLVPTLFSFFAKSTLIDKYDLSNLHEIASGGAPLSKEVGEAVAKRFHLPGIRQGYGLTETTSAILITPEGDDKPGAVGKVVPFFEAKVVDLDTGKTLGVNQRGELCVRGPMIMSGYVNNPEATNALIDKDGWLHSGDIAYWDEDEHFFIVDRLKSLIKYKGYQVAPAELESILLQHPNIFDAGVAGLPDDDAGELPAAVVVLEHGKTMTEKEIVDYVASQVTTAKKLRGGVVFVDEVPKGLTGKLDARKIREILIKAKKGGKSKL
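Purified P. pyralis luciferase, 10 nM final, with Km-level 10 uM D-luciferin and 10 uM ATP in 50 mM Tris acetate pH 7.5, 10 mM Mg acetate, 0.01% Tween-20, 0.05% BSA; 6-point qHTS titration about 60 µM downward; luminescence read.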
ELG1 genotoxic = genotoxicity induction in ELG1-luciferase HEK293T cells. Potency, µM (titrated, usually from 46 µM), most hits filed as activators. AID 504466. HEK293T ELG1-luciferase reporter, luminescence, 16 h. actives 1.3% (n = 330,000); further: nearly all actives have a fitted effect of over 60% in size
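ELG1-luciferase HEK293T cells, 2,000/well; compound pinned in; 16 hr, 37 °C, 5% CO2; ONE-Glo, 30 min RT; luminescence on CCD imager.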
Rab9 promoter act = Rab9 promoter activation; Huh7 Rab9 promoter-luciferase reporter, luminescence, 24 h; Potency, µM (series often up to 9.22 µM), usual class: activators; actives 2.8% (n = 320,000); AID 485297; further: nearly all actives have a fitted effect of over 60% in size
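Huh7 reporter line, Rab9 promoter upstream of luciferase. Compound exposure 24 h at 37 °C in reduced-serum medium with 10% FBS. Read-out: luminescence.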
A number is an active result; - = inactive; ? = inconclusive; . = no result shown; [ ] = another dose, or the depositor's remark. An excerpt weighted towards active compounds, which were near 7.4% of everything screened. The call rests on the fitted dose curve; in most records, active means well fitted curve in the direction sought with a large enough effect; inconclusive means small, poorly fitted or top-dose-only effect, or another doubt; inactive means no such curve, though single readings can be large; an effect the other way counts as inactive or inconclusive.

SMILES	NPC1 promoter act	SMN2 splice up	FLuc modulator	ELG1 genotoxic	Rab9 promoter act
O=C1/C(=C/c2ccc(O)cc2)COc2ccccc21	-	.	0.76µM	10µM	-
CCN(CC)c1ccc(/C=N/NC(=O)c2ccoc2C)c(O)c1	?	.	2.7µM	16µM	-
O=C(Nc1nnc(S(=O)(=O)N2CCCC2)s1)c1ccccc1Cl	-	.	4.8µM	-	-
CC(C)Cc1cc(C(=O)NCc2ccco2)no1	?	.	17µM	?	4µM
CCCc1cc(=O)n2[nH]c(-c3ccco3)nc2n1	-	-	15µM	-	-
CCCC(=O)Nc1ccc(C2C(=O)c3ccccc3C2=O)cc1	1.6µM	.	1.1µM	-	3.5µM
Nc1nc(-c2ccc3c(c2)OCCO3)c(CC(=O)O)s1	-	.	?	-	-
CCOC(=O)c1[nH]c(C)c(C(=O)Nc2ccc3c(c2)OCCO3)c1C	-	-	?	-	-
O=C(NNC(=O)c1ccc([N+](=O)[O-])cc1)c1ccncc1	-	-	-	-	-
O=C(CCCC(=O)c1ccc(O)cc1)c1ccc(O)cc1	3.5µM	.	2.4µM	4.6µM	?
O=C(COC(=O)C1CCC(=O)N1)Nc1ccccc1OC(F)F (configuration not stated)	.	.	.	-	.
CC1CC(C)CN(C(=O)CN2C(=O)NC(c3ccccc3)(c3ccccc3)C2=O)C1 (configuration not stated)	-	.	-	-	-
Cc1cc(C(=O)CSc2nn(-c3ccccc3)c(=S)s2)c(C)n1Cc1ccco1	-	-	-	-	-
COCc1cc(=O)n2[nH]c(-c3ccco3)cc2n1	-	.	-	-	-
COc1cc(NC(=O)C(C)C)ccc1NC(=O)c1cc2ccccc2o1	2.2µM	.	7.6µM	?	3.2µM
Cc1cc(/C=C\c2ccccc2)nc2ccccc12	-	.	1.51µM	?	?
Cc1cc(C)cc(NC(=O)N2CCC(C(N)=O)(N3CCCCC3)CC2)c1	.	-	-	.	.
Cc1c(C(=O)Nc2nnc(C3CC3)s2)oc2ccccc12	3.5µM	.	4.8µM	?	2.2µM
Cc1ccn2c(=O)cc(COc3ccc(NC(=O)COc4ccc(C)c(C)c4)cc3)nc2c1	.	.	-	.	.
Cc1cc(C)n2nc(-c3ccccc3)cc2n1	?	.	7.57µM	?	3.16µM
Cc1nc2c(c(C)c1CCC(=O)NCc1ccc(F)cc1)c(=O)n(C)c(=O)n2C	.	-	-	.	.
COc1ccc(-c2cccc(C(=O)Nc3ccc(OC)c(OC)c3)c2)cc1	-	-	10.7µM	-	-
C=CCn1cccc(C(=O)Nc2ccc(C)cc2)c1=O	4.47µM	.	10.7µM	?	2.82µM
CC(C)(C)C1CCc2nc(NC(=O)COc3ccccc3[N+](=O)[O-])sc2C1 (configuration not stated)	.	.	-	.	.
O=C(CNC(=O)c1ccccn1)N=Nc1c(O)[nH]c2ccccc12	-	.	15µM	-	-
SMILES	NPC1 promoter act	SMN2 splice up	FLuc modulator	ELG1 genotoxic	Rab9 promoter act
O=C(N/N=C/c1ccc2c(c1)OCO2)c1cccc2ccccc12	-	.	-	-	-
CC(Oc1ccccc1)C(=O)Nc1nc2c(s1)C(=O)CC(C)(C)C2 (configuration not stated)	-	-	-	-	-
O=C(NC(=S)Nc1cccc2[nH]ncc12)c1ccccc1	3.16µM	?	?	-	2.51µM
O=C(/C=C/c1c(F)cccc1Cl)c1ccc(O)cc1	-	.	11µM	-	-
COc1cccc(NC(=O)Nc2cccn(Cc3ccc(C)cc3)c2=O)c1	-	.	?	-	-
Cc1cc(C(=O)CSc2nnc(-c3ccccc3)n2-c2ccccc2)c(C)n1-c1ncn[nH]1	-	-	-	-	-
Cc1csc(NC(=O)c2ccc(N3CCCC3=O)cc2)n1	?	0.562µM	1.9µM	0.651µM	0.316µM
O=C(O)c1cc(-c2ccco2)nc2cc3ccccc3cc12	-	.	8.5µM	-	-
COc1c(C2=CC(=O)N(C)C2=O)c2c(n1C)C(=O)c1ccccc1C2=O	.	-	.	.	.
CC(C)(C)c1ccc(C(=O)NC(=S)N2CCCC2)cc1	-	.	9.53µM	-	-[1.84 µM]
Cc1cc(C)cc(NC(=O)CSc2nnc(-c3cc4occc4n3C)n2-c2ccccc2C)c1	.	.	-	.	.
Cc1nn2c(C)c(C(=O)N3CCN(c4ccccc4)CC3)cnc2c1-c1ccccc1	.	.	-	.	.
O=C(c1ccc(-c2ccc([N+](=O)[O-])cc2)o1)N1CCCCC1	3.98µM	?	6.75µM	?	1µM
CCCCn1c(C)cc2c(c1=O)C1O[C@](c3ccsc3)(Cc3ccccc31)O2	-[1.84 µM]	.	-[11.5 µM]	.	-[1.84 µM]
O=C(/C=C/c1ccccc1)Nc1nc(-c2ccncc2)cs1	-	-	2.7µM	-	-
Cc1ccc(-c2onc3ccc(C(=O)/C=C/N(C)C)cc23)cc1	-	.	15.1µM	-	-
COc1ccccc1C(CNC(=O)c1ccc(S(=O)(=O)N2CCCCC2)cc1)N(C)C (configuration not stated)	-	.	-	-	-
O=C(Nc1cccc2ccccc12)c1ccc(F)cc1	-	.	?	-[9.26 µM]	-
CCOc1ccc2oc(C(=O)Nc3ccc(N4CCOCC4)cc3)c(C)c2c1	.	-	13µM	.	.
O=C(CSCc1ccccc1Br)NNC(=S)NCc1ccco1	-	.	-	-	-
O=C(CSc1ccc2ccccc2n1)N/N=C/c1ccccc1O	-	.	?	-	-
Brc1ccccc1OCCCOc1cccc2cccnc12	?	.	10.7µM	?	3.98µM
N#CCCNS(=O)(=O)c1ccc(C(=O)OCCCOC(=O)c2ccc(S(=O)(=O)NCCC#N)cc2)cc1	-	.	1.2µM	-	-
CC(=O)c1cccc(N/C=C\C(=O)c2ccc(C)cc2)c1	0.79µM	6.3µM	0.3µM	2.6µM	0.79µM
O=C(Nc1ccsc1C(=O)O)c1cccc(Oc2ccccc2)c1	1.8µM	.	0.76µM	?	0.89µM
SMILES	NPC1 promoter act	SMN2 splice up	FLuc modulator	ELG1 genotoxic	Rab9 promoter act
COc1ccc(Cc2n[nH]c(=S)n(N)c2=O)cc1	-	-	-	-	-
CC1CCC2(CC1)NC(=O)N(CC(=O)NC(=O)Nc1ccc3c(c1)OCCO3)C2=O (configuration not stated)	-	.	-	-	-
COC(=O)c1c(C)[nH]c(O)c1C=Nc1ccc(Oc2ccccc2)cc1	-	-	?	-	-
O=C(Nc1ccc(Cl)cc1Cl)c1cc2ccccc2o1	1.4µM	.	0.95µM	?	1.6µM
Cc1cc(C)c2cc3c(N)c(C(=O)N4CCOCC4)sc3nc2c1	?	.	11µM	-	?
CCCCc1ccc(NC(=S)NCC2CCCO2)cc1 (configuration not stated)	-	-	?	-	-
COc1ccc2c(c1)C(=O)c1ccccc1CO2	3.98µM	?	6.01µM	?	3.16µM
CCN1CCN(C(=O)C(C)Nc2cc(Cl)c(OC)cc2OC)CC1 (configuration not stated)	-	-	-	-	-
Cn1c(Cl)nc2ccccc21	-	?	-	-	-
CCCCCC(=O)NN1C(=S)N(c2ccc(OC)cc2)C(=O)C1CC(=O)Nc1ccccc1 (configuration not stated)	-	.	-	-	-
